Screen size: about 59,000 compounds; about 6,200 (11%) were called active. Inconclusive results (about 9%) are left out. Rule as the data show it: active = max dye-equivalent concentration above about 10 nM; inconclusive = mostly about 1.1 nM to 9.6 nM; inactive = weaker than that. The entries come from a sample that favours actives as a whole. The source holds several records for some structures; these can differ, active in one and inactive in another.
Assay: qHTS Assay for Spectroscopic Profiling in 4-MU Spectral Region
Conditions: compound autofluorescence, 340/450 nm, 4-MU equivalents; active compounds read high
Outline: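 Compounds in 100 mM Tris, pH 8.0, sat 15 min at room temperature before fluorescence was read at 340 nm excitation/450 nm emission; a per-plate six-point 4-MU standard curve converted signals to dye-equivalent concentration at each compound concentration.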

Max dye-equivalent concentration, inactive:
COC(C)(C)[C@]12CC(O)(C(C)C)ON1[C@H]1CCCCC1N2O (stereo partly specified), Clc1ccc(C(c2ccc(Cl)cc2)n2cc[n+](C[C@@H](OCc3ccc(Cl)cc3Cl)c3ccc(Cl)cc3Cl)c2)cc1, Cc1cc(NC(=O)CCC(=O)N(c2ccccc2)C(C(=O)NC2CCCC2)c2ccncc2)no1 (stereo unspecified), COc1ccc(NC(=O)c2c(C)oc3c2CCCC3)cc1, CC(C)(O/N=C(\C(=O)N[C@@H]1C(=O)N2C(C(=O)[O-])=C(C[n+]3ccccc3)CS[C@@H]12)c1csc(N)n1)C(=O)O, Fc1cc(F)c2nc(N3CCOCC3)sc2c1, CCCCC[C@H](O)CCCC(=O)O, COc1ccccc1C(=O)N1CCNC(=O)C1CC(=O)Nc1ccc(Cl)cc1 (stereo unspecified), C=CCNc1nc(C)nc(OC)n1, CCN(Cc1nc2ccccc2c(=O)[nH]1)Cc1cc(=O)oc2cc(C)c(C)cc12, CCCOc1ccc(NC(=O)C2CCCNC2=O)cc1 (stereo unspecified), N#Cc1ccc(CSc2nnc(-c3ccccn3)n2-c2ccc(Cl)cc2)cc1, COc1cc(C(=O)N(Cc2ccc(N(C)C)cc2)C2CCS(=O)(=O)C2)cc(OC)c1OC (stereo unspecified), O=C(CNC(=O)c1ccc(Cl)cc1Cl)NCC(=O)Nc1ccccc1N1CCOCC1, C=C(Br)Cn1c(CCCC)nc2ccccc21, O=C(CN(CC1CCCO1)C(=O)CNS(=O)(=O)c1ccccc1)NCc1ccccc1 (stereo unspecified), COc1ccc(OC)c(NC(=O)CSc2nc3cccnc3n2C)c1, Oc1c(C(c2ccccn2)N2CCOCC2)ccc2cccnc12 (stereo unspecified), O=C(O)C1=CCCN(CCON=C(c2ccccc2)c2ccccc2)C1, CCCCNc1nc2c(c(=O)[nH]c(=O)n2C)n1CCOc1ccccc1, CCOc1ccccc1-n1c(SCC(=O)N2CCCC2)nnc1-c1ccoc1C, CC1(C)CC(=O)C=C(NCCCN2CCCC2=O)C1, COc1ccc(-c2cn3ccsc3n2)cc1, Cc1ccc(NC(=O)CCNS(=O)(=O)c2ccc3c(c2)oc(=O)n3C)cc1C, CCCC(NC(=O)c1ccccc1)c1nc2ccccc2n1Cc1ccc(C(=O)OC)o1 (stereo unspecified), Cn1c(NC(=O)c2ccco2)c(-c2ccccc2Cl)c(=O)c2ccccc21, C[C@H](NC(=O)NCCc1ccccc1)C(=O)O, Cc1cc(-n2nc(C)cc2C)n2ncc(-c3ccccc3)c2n1, O=C(O)[C@@H]1[C@@H](C(=O)O)[C@]23C[C@@]2(C(=O)O)[C@]2(C(=O)O)CCC3=C3CCCC312, Cc1cc2c(cc1C)NC(c1ccccn1)C1=C(CC(C)(C)CC1=O)N2 (stereo unspecified), CC1(C)C2CCC1(C)C(OC(=O)CCn1ccnc1)C2 (stereo unspecified), COc1cccc(N2C(=O)CC(N3CCN(S(=O)(=O)c4ccccc4)CC3)C2=O)c1 (stereo unspecified), COc1ccc(Cl)cc1S(=O)(=O)Nc1cccc(C(=O)O)c1, CCn1c(COc2ccccc2)nnc1SCC(=O)Nc1ccc2c(c1)OCCO2, Cc1ccccc1NC(=O)NCc1ccco1, O=C(O)[C@H](CCc1ccccn1)c1ccccc1, O=C(c1cc(C(F)(F)F)cc(C(F)(F)F)c1)N1CCC2(CCCN(Cc3ccncc3)C2)CC1, N#Cc1c(NC(=O)CSc2nc3ccccc3c(=O)n2Cc2ccco2)sc2c1CCCC2, CC(C)c1cc(CN(C)C)c(O)c(C(C)(C)C)c1, O=C(c1csnn1)N1CCC2(CC1)CN(c1ncccn1)C2, COc1ccccc1CNc1ncncc1-c1cccnc1, COc1cccc(N(CC(=O)NC2CCCC2)C(=O)Cn2nnc(-c3ccc(C)cc3)n2)c1, CC1(C)CCCC2=C1CC1C(=O)N(c3ccccc3)C(=O)C1C2 (stereo unspecified)

Max dye-equivalent concentration, active:
CNC(=O)c1cc2c(ccc3ccccc32)oc1=N 9900 nM, COCCn1c(=O)c(CCc2ccccc2)nc2cnc(N3CCNCC3)nc21 56 nM, CC(C)C(NC(=O)OCc1ccccc1)C(=O)OCC(=O)N1C(C)CCCC1C (stereo unspecified) 37 nM, Cc1cc(C)c(C#N)c(SCc2ccccc2C(=O)O)n1 13 nM, COc1ccc(-c2c3c(=O)n(C)c(=O)n(C)c3cn2-c2cccc(OC)c2)cc1 12 nM, NS(=O)(=O)c1cc2c(cc1Cl)NC(C(Cl)Cl)NS2(=O)=O (stereo unspecified) 6500 nM, COc1ccc(CSc2nc(N3CCOCC3)c3c(c2C#N)CC(C)(C)OC3)cc1 30 nM, COCCn1c(=O)c(CCc2ccccc2)nc2cncnc21 83 nM, O=C(O)Cc1ccc(-c2ccccc2)cc1 49 nM, CCNc1ncc2ncc(=O)n(CCc3ccccc3)c2n1 75 nM, Fc1ccc(-c2nnc3sc(-c4ccc5c(c4)OCO5)nn23)cc1 26 nM, COc1cccc(N2CC(C(=O)Nc3c(C)cccc3C)CC2=O)c1 (stereo unspecified) 20 nM

outcome, inactive:
O=C(O)Cc1ccc(-c2ccccc2)cc1

Source: PubChem BioAssay AID589 (National Center for Advancing Translational Sciences (NCATS), 2007)
